Usually inhibition stands for the change of the read-out against control, counted positive when it falls.

Molecules are shown by their SMILES.

In assay [1] the target is Sphingosine kinase 1 (Homo sapiens) (UniProt Q9NYA1). Particulars: at 1 µM.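 Also: mean SPHK1 inhibition value reported from the GSK PKIS kinase panel screen.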
In assay [2] the target is T1, Sphingosine kinase 2 (Homo sapiens) (UniProt Q9NRA0).
T1 sequence (whole entry): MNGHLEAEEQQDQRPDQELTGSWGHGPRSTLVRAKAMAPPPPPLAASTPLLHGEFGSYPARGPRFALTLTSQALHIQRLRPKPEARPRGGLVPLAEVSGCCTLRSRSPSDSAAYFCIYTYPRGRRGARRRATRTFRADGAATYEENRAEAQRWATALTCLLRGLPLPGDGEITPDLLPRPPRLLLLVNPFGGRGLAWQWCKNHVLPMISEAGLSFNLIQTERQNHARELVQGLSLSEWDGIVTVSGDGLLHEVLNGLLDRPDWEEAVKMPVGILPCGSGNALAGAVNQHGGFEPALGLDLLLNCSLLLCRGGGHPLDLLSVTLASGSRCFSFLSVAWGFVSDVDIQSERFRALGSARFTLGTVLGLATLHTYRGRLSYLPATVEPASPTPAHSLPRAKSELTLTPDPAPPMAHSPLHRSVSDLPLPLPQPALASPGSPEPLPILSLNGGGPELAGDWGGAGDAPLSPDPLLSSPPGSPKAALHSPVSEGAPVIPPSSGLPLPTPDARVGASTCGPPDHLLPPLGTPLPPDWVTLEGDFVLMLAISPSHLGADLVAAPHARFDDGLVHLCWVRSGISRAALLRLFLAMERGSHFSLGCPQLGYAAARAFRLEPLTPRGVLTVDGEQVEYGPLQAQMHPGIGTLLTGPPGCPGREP
Particulars: at 0.1 µM.

For assay [3], the target named is T1, Sphingosine kinase 2 (Homo sapiens). Particulars: at 1 µM.
The target of assay [4] is Casein kinase II subunit alpha (Homo sapiens) (UniProt P68400). Particulars: at 0.1 µM.
Assay [5] shares this target. The following applies: at 1 µM.
Assay [6] addresses T2, Inhibitor of nuclear factor kappa-B kinase subunit alpha (Homo sapiens) (UniProt O15111).
T2 sequence (whole entry): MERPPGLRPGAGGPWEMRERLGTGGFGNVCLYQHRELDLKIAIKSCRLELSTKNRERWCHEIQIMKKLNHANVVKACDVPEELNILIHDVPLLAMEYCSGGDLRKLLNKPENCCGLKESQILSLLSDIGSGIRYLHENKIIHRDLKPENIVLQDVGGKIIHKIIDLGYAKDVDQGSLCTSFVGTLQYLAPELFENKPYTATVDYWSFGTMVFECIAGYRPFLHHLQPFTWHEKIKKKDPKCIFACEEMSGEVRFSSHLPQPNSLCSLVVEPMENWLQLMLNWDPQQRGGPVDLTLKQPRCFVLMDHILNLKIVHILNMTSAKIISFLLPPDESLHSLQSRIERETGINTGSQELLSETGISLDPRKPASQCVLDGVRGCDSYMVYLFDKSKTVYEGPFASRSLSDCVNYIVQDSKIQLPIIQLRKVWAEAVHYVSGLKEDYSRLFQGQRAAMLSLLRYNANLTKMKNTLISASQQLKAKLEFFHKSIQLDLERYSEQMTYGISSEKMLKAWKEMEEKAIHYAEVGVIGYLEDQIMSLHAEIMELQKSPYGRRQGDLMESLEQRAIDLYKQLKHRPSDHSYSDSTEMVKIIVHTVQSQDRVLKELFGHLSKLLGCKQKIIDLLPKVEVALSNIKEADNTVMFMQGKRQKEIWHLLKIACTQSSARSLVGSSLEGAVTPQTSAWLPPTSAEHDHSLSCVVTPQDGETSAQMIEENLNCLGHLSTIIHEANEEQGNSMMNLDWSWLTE
The following applies: at 0.1 µM.

Assay [7] deals with T2, Inhibitor of nuclear factor kappa-B kinase subunit alpha (Homo sapiens). Particulars: at 1 µM.
Assay [8] concerns the target T3, Inhibitor of nuclear factor kappa-B kinase subunit beta (Homo sapiens) (UniProt O14920).
T3 sequence (whole entry): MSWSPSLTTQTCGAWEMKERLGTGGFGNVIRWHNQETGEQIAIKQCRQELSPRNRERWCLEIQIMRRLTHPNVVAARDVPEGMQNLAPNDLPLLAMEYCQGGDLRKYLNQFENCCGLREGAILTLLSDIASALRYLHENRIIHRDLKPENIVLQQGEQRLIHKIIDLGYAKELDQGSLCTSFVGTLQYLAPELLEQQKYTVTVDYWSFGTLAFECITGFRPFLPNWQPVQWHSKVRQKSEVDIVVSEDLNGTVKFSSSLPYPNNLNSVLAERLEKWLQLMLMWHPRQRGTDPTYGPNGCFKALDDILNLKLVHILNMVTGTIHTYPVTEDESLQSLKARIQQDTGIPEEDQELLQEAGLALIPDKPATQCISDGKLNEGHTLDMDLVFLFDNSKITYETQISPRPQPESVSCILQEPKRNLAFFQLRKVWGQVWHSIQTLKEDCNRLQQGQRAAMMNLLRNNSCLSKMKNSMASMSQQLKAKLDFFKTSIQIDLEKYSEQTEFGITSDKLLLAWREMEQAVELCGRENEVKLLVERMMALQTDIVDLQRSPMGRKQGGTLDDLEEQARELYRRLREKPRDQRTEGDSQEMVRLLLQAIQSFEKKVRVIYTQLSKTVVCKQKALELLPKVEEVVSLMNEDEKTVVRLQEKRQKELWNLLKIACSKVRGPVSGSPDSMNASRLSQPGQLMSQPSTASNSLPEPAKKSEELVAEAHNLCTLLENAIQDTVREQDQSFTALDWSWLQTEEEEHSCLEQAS
Particulars: at 0.1 µM.

Assay [9] has as its target T3, Inhibitor of nuclear factor kappa-B kinase subunit beta (Homo sapiens). Particulars: at 1 µM.
Assay [10] deals with T4, Inhibitor of nuclear factor kappa-B kinase subunit epsilon (Homo sapiens) (UniProt Q14164).
T4 sequence (whole entry): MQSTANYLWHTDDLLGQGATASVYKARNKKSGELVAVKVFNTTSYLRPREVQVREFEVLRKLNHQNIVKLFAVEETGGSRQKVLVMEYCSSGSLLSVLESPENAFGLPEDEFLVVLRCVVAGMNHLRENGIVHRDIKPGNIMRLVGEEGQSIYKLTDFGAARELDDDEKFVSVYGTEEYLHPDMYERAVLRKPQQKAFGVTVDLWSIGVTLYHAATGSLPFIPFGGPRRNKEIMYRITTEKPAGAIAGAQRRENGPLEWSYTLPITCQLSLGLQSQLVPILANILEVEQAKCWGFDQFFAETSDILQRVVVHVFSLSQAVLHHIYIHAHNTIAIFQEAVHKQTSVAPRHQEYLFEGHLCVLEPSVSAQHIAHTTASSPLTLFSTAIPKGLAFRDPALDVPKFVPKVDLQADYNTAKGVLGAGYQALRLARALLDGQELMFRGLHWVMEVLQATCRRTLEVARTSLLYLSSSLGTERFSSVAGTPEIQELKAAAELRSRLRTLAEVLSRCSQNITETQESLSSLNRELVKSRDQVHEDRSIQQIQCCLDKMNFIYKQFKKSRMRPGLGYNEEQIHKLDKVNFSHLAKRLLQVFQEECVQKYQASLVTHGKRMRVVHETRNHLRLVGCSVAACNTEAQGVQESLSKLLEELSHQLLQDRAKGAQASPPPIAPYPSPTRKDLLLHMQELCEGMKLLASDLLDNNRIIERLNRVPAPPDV
Particulars: at 0.1 µM.

For assay [11], the target named is T4, Inhibitor of nuclear factor kappa-B kinase subunit epsilon (Homo sapiens). The following applies: at 1 µM.
Assay [12] addresses T5, Serine/threonine-protein kinase Nek1 (Homo sapiens) (UniProt Q96PY6).
T5 sequence (whole entry): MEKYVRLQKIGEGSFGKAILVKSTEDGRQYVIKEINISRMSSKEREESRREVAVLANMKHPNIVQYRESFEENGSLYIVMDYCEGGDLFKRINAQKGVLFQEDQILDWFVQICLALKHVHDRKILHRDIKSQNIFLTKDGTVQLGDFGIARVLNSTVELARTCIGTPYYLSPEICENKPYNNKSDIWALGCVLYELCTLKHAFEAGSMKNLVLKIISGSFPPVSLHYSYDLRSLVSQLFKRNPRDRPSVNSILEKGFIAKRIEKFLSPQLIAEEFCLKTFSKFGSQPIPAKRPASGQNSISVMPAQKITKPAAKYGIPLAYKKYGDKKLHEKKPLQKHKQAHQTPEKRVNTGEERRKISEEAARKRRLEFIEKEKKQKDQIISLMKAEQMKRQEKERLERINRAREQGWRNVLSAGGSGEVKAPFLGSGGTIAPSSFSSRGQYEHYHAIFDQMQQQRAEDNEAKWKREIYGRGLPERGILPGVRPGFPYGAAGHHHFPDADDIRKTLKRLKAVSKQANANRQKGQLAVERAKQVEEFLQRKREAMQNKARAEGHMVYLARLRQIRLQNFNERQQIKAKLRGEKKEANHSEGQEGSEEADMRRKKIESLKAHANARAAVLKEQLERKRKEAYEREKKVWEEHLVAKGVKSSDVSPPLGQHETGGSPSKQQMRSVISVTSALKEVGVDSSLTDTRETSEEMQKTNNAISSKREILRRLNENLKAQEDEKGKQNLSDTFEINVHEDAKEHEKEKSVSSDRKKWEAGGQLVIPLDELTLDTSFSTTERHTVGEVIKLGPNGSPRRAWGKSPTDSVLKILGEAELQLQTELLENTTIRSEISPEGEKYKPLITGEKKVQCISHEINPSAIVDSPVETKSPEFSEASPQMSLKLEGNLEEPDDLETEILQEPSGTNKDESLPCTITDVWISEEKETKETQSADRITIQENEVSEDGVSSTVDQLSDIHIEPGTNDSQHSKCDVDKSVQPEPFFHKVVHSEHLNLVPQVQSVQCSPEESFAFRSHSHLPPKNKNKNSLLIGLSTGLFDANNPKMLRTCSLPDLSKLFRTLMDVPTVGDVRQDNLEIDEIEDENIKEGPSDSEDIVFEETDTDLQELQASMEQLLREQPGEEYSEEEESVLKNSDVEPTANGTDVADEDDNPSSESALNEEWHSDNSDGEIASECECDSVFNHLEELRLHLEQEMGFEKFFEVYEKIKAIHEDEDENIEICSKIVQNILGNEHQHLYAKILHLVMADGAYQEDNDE
The following applies: at 0.1 µM.

Assay [13] addresses T5, Serine/threonine-protein kinase Nek1 (Homo sapiens). The following applies: at 1 µM.
The target of assay [14] is T6, Serine/threonine-protein kinase Nek2 (Homo sapiens) (UniProt P51955).
T6 sequence (whole entry): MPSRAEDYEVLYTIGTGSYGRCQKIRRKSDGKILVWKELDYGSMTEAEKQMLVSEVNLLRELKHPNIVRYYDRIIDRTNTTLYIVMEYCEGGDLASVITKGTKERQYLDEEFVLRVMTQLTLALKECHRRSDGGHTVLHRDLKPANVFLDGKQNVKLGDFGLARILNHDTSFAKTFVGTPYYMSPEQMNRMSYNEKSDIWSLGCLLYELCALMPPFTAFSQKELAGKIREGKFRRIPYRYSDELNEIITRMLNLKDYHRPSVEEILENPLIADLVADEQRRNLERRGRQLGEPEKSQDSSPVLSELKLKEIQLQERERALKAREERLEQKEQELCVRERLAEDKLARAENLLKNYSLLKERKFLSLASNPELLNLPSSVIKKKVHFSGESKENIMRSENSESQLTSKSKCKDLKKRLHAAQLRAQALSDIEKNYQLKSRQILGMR
The following applies: at 0.1 µM.

Assay [15] has as its target T6, Serine/threonine-protein kinase Nek2 (Homo sapiens). The following applies: at 1 µM.
Assay [16] concerns the target Serine/threonine-protein kinase Nek6 (Homo sapiens) (UniProt Q9HC98). The following applies: at 0.1 µM.
For assay [17] the target is unchanged. Particulars: at 1 µM.
For assay [18], the target named is Serine/threonine-protein kinase Nek7 (Homo sapiens) (UniProt Q8TDX7). Particulars: at 0.1 µM.
Assay [19] has the same target. Particulars: at 1 µM.
Assay [20] has as its target T7, Serine/threonine-protein kinase Nek9 (Homo sapiens) (UniProt Q8TD19).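 Also: reported value is the mean percent inhibition of NEK9.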
T7 sequence (whole entry): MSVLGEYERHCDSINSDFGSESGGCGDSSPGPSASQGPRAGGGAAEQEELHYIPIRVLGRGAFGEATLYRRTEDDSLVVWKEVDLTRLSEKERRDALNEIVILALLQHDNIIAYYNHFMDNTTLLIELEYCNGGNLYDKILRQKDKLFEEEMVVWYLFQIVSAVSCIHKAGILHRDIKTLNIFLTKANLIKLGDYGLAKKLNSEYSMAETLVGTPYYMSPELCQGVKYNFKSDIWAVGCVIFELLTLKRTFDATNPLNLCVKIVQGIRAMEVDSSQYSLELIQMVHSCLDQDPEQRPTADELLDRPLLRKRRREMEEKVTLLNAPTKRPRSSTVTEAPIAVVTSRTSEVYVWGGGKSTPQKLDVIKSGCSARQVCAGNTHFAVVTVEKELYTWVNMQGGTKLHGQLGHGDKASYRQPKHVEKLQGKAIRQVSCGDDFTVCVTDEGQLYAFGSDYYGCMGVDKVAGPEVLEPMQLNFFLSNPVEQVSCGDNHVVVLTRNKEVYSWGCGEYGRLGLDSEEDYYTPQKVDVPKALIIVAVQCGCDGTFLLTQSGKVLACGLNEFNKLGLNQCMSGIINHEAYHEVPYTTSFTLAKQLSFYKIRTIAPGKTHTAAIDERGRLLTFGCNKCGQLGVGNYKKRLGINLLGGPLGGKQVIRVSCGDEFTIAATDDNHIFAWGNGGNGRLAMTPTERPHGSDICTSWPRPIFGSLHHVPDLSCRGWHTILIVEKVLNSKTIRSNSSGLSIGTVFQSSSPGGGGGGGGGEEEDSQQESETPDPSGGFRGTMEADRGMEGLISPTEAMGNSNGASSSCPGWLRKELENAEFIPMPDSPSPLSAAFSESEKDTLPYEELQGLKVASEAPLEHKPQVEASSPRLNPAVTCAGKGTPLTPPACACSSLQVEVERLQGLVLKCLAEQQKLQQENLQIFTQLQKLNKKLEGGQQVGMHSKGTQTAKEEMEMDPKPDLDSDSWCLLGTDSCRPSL
Particulars: at 0.1 µM.

Chain of Serine/threonine-protein kinase Nek6 (Homo sapiens) (Q9HC98 whole entry): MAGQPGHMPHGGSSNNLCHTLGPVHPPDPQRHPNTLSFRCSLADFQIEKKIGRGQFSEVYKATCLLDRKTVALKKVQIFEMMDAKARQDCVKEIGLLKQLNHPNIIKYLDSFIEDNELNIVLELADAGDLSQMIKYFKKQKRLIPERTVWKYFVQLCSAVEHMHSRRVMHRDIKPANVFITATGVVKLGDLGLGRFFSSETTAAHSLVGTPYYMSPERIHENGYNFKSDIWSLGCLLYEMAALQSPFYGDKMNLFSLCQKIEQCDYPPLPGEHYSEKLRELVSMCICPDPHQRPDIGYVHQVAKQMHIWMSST
Chain of Casein kinase II subunit alpha (Homo sapiens) (P68400 whole entry, looked up): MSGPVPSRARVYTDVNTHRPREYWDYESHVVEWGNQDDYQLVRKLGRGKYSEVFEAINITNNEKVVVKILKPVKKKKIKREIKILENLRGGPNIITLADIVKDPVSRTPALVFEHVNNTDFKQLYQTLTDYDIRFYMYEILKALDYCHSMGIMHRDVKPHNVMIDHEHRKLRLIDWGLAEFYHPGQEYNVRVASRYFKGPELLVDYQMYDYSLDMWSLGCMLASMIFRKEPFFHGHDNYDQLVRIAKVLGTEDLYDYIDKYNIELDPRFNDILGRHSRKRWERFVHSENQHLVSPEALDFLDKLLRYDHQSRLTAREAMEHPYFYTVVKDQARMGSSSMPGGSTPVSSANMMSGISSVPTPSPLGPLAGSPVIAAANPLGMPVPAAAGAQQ
Chain of Serine/threonine-protein kinase Nek7 (Homo sapiens) (Q8TDX7 whole entry, looked up): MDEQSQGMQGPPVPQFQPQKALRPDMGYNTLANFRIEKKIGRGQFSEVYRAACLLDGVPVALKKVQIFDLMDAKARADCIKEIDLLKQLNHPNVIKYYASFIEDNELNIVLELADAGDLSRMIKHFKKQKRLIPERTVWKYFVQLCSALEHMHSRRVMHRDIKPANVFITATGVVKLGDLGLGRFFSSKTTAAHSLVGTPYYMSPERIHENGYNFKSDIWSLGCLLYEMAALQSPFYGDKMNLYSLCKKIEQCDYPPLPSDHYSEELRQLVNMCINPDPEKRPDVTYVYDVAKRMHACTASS
Chain of Sphingosine kinase 1 (Homo sapiens) (Q9NYA1 whole entry): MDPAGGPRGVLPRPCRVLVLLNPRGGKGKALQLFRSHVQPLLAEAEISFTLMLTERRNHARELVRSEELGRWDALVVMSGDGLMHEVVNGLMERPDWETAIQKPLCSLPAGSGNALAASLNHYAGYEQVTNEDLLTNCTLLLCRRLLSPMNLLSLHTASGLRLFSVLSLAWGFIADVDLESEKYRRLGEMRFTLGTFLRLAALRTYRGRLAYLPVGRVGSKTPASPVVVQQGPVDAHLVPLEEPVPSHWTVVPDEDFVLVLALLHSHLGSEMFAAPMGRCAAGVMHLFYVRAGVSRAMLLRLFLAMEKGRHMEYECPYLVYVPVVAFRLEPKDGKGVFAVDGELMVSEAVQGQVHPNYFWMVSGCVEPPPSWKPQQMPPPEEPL

Regarding `N#Cc1cccc(Nc2ncc(-c3ccccc3)o2)c1`, the inhibition in assay [1] is -2.86%; in assay [2] it was 0.09%; in assay [3] it was -1.96%; in assay [4], 2.39%; in assay [5] it was 11.7%; in assay [6] it was 5.02%. The inhibition was determined as 3.79% in assay [7]; 3.29% in assay [8]; 5.96% in assay [9]; 5.55% in assay [10]; 6.35% in [11]; 1.6% in assay [12]. Also, the inhibition was found to be 2.44% in assay [13]; 2.51% in assay [14]; 0.06% in [15]; 1.87% in [16]; 5.4% in [17]; 2.82% in assay [18]. Moreover, the figures for the inhibition in [19] and in [20] were 1.01% and 8.32%, respectively.

The values are drawn from ChEMBL document CHEMBL1961873, “Compounds: GSK PKIS; Assays: Nanosyn kinase panel” (2012).
